Inconclusive results are not listed. Unmarked numbers belong to inactive results. Calls of active or inactive are those of the source. The call rests on the fitted dose curve; in most records, active means well fitted inhibition curve with a large enough effect; inconclusive means small, poorly fitted or top-dose-only effect; inactive means no such curve, though single readings can be large or run the other way.
Assay: Primary fluorescence-based thiol-reactive (MSTI) qHTS assay for identification of artifact compounds. (AID 1845221); further: nearly all actives have a fitted effect of over 65% in size;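 on activity change, negative = thiol reactive: thiol-reactive compounds lower the probe fluorescence signal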
Conditions: MSTI thiol-reactivity probe, 1 h; series mostly up to 53.8 µM; activity change, negative = thiol reactive: at the top concentration
In short: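 First, 4 uM MSTI in 2% DMSO/PBS pH 7.4 was dispensed; next, compounds were added; then plates sat 1 h at room temperature without light. Finally, emission at 598 nm was recorded.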
`CC(=O)O[C@@H]1[C@H](O[C@@H]2OC[C@](O)(CO)[C@H]2O)[C@@H](O[C@@H]2O[C@@H](C)[C@H](O)[C@@H](O[C@@H]3O[C@H](CO)[C@@H](O)[C@H](O)[C@H]3O)[C@H]2O)[C@H](OC(=O)[C@]23CCC(C)(C)C[C@H]2C2=CCC4[C@@]5(C)C[C@H](O)[C@H](O[C@@H]6O[C@H](C(=O)O)[C@@H](O)[C@H](O)[C@H]6O)[C@@](C)(C(=O)O)C5CC[C@@]4(C)[C@]2(C)CC3)O[C@@H]1C` (stereo not given in full) showed an activity change, negative = thiol reactive of 238% [at 11.5 µM].
For `C[C@@H]1C[C@H]2OC(=O)[C@@]3(C)CCC[C@](C)(C23)[C@@]1(O)CCC1=CC(=O)OC1O` (stereo not given in full), the Potency was 3.29 µM (active).
With `C[C@@H]1O[C@@H](O[C@H]2[C@H](OC(=O)[C@]34CCC(C)(C)C[C@H]3C3=CCC5[C@@]6(C)C[C@@H](O)[C@@H](O[C@@H]7O[C@H](CO)[C@@H](O)[C@H](O)[C@H]7O)[C@@](C)(CO)C6[C@H](O)C[C@@]5(C)[C@]3(C)CC4)OC[C@H](O)[C@@H]2O)[C@H](O)[C@H](O[C@@H]2OC[C@](O)(CO)[C@H]2O)[C@H]1O[C@@H]1OC[C@@H](O)[C@H](O[C@H]2O[C@H](C)[C@@H](O)[C@H](O)[C@@H]2O)[C@H]1O` (stereo not given in full) the activity change, negative = thiol reactive was 412% [at 11.5 µM].
In the case of `CC1CC2(O)OC(=O)C3=C2C(CCC3)[C@@]12C[C@@H](c1ccoc1)OC2=O` (stereo not given in full), the Potency is reported as 4.65 µM (active).
In the case of `CC(=O)O[C@H]1C[C@@]2(C)[C@@H](CC[C@H]3[C@@]4(C)C=CC(=O)[C@@H](C)[C@@H]4[C@H](OC(C)=O)C(=O)[C@@]32C)/C1=C(\CCC=C(C)C)C(=O)O`, the “activity change, negative = thiol reactive” value is reported as 18.9% [at 25.6 µM].
Potency means the concentration at half of the fitted maximal effect.
